For the experiment, the target named is AT4G31550 (Arabidopsis thaliana, UniProt Q9SV15 228-325). Nature of the experiment: DPI-ELISA; DPI-ELISA, streptavidin 384-well plate, 1-2 pmol biotinylated dsDNA per well, crude native E. coli extract, anti-His detection; buffer as in Brand et al. [46],; high values mean tight binding. To be noted: tags: C-terminal His (pET-DEST42); label: 5' biotin on forward strand; dsDNA, one strand shown.
Chain of AT4G31550 (Q9SV15 228-325): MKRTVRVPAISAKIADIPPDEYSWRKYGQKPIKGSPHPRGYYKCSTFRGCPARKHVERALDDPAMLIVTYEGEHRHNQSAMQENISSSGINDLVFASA
Take AAAAAATGATGTTGGCGCATTTAAACAAAA: the binding signal amounted to 0.53 ± 0.127 absorbance.

Turning to AAAAAATTGCCGTCATAATTGTGGTAAAAA, the binding signal turned out to be 0.59 ± 0.0849 absorbance.

Sequence AAAAAATTTATACTTGATCCTGGCTTAAAA had a binding signal of 0.575 ± 0.0636 absorbance.

AAAAAAATCAGCCTGACTCTGGGCGTAAAA returned a binding signal of 0.71 ± 0.141 absorbance.

Consider AAAAAAGTGCACGACCCATTTATATAAAAA, for which the binding signal was 0.5 ± 0.099 absorbance.

AAAAAATCGCACTGCCGCCGATGGCTAAAA displayed a binding signal of 0.625 ± 0.134 absorbance.

AAAAAACATTCCTAGTTCATGTTACTAAAA showed a binding signal of 0.665 ± 0.134 absorbance.

AAAAAATGAGAGAATTTCCGGTTCAGAAAA yielded a binding signal of 0.575 ± 0.0495 absorbance.

For AAAAAAGGTTGGTACGTCGAGTTCTTAAAA, the binding signal was 0.565 ± 0.163 absorbance.

As for AAAAAATAGGCGTTATGGCTAACACCAAAA, the binding signal was found to be 0.685 ± 0.106 absorbance.

The sequence AAAAAATTCTTAGTTAGATTCACCTCAAAA came in with a binding signal of 0.575 ± 0.134 absorbance.

As to AAAAAAGCTCCCGTCTCTTAGTTCTAAAAA, the binding signal turned out to be 0.695 ± 0.12 absorbance.

In turn, AAAAAACCGATCATCACATATCACTGAAAA came in with a binding signal of 0.58 ± 0.141 absorbance.

Take AAAAAACCCGGTTGGAGAAAATAATTAAAA: the binding signal worked out at 0.55 ± 0.127 absorbance.

With AAAAAATCAACCATTATGGTATTACTAAAA, the binding signal worked out at 0.79 ± 0.212 absorbance.

With AAAAAACTTCTAGTTTATGCTTCCGTAAAA, the binding signal amounted to 0.69 ± 0.141 absorbance.

AAAAAATGTCTTCTTACACCCTCTAGAAAA displayed a binding signal of 0.68 ± 0.0707 absorbance.

In turn, AAAAAATTCCCAGCGTATCCGACCCGAAAA gave a binding signal of 0.535 ± 0.0778 absorbance.

AAAAAATTCTTACTTTTGTCTTTACTAAAA came in with a binding signal of 0.79 ± 0.156 absorbance.

In turn, AAAAAATCTTCTTGTTTCTTATTTCTAAAA showed a binding signal of 0.625 ± 0.12 absorbance.

The sequence AAAAAAGTCTAGTCGTAAAAA registered a binding signal of 0.595 ± 0.0778 absorbance.

AAAAAAATCCATATTATTGCTACCCGAAAA displayed a binding signal of 0.595 ± 0.0636 absorbance.

On to AAAAAAATCTCACTCCTGGTCCCCATAAAA, for which the binding signal was 0.56 ± 0.099 absorbance.

AAAAAAAGGGTCCGGTGCATACATGTAAAA came in with a binding signal of 0.57 ± 0.156 absorbance.

With AAAAAAGTGTTAGATTGTAGTTGATAAAA, the binding signal worked out at 0.675 ± 0.106 absorbance.

In the case of AAAAAATGTCCATCTTGCGTCTGTATAAAA, the binding signal was determined as 0.79 ± 0.212 absorbance.

In the case of AAAAAATCGTAAATGCCCATAGCCGTAAAA, the binding signal stood at 0.555 ± 0.106 absorbance.

Sequence AAAAAAATCCGATCGATGCATATATAAAA yielded a binding signal of 0.725 ± 0.106 absorbance.

Sequence AAAAAAATCGTTGTTATCGTATTTATAAAA returned a binding signal of 0.565 ± 0.12 absorbance.

In turn, AAAAAATATGTTTTCGCTTTATTCTTAAAA registered a binding signal of 0.52 ± 0.099 absorbance.

Take AAAAAATCCATGTTTAAGCTGGTCTCAAAA: the binding signal came to 0.695 ± 0.148 absorbance.

Take AAAAAAACCGATTACCATTTTTACTGAAAA: the binding signal came to 0.695 ± 0.148 absorbance.

As to AAAAAAGTAGGTGCTGATGCTGGCCGAAAA, the binding signal came to 0.59 ± 0.0141 absorbance.

AAAAAATTTTGTTTTTGCTTTTCCTTAAAA returned a binding signal of 0.38 ± 0.0566 absorbance.

The sequence AAAAAATCAGTCTGAGACTTACAACTAAAA displayed a binding signal of 0.84 ± 0.283 absorbance.

AAAAAATCTTACCCCTCCGCTTCTATAAAA: the binding signal is 0.72 ± 0.255 absorbance.

In turn, AAAAAACTCGTACATCTATCGCTACGAAAA had a binding signal of 0.54 ± 0.0849 absorbance.

AAAAAATTAGCTTATCCTTGCTTGTGAAAA gave a binding signal of 0.655 ± 0.134 absorbance.
